Source: PubChem BioAssay (NCI)
Where “and” joins values, the source holds several entries; their conditions need not be identical. Equal values may be shown once. About 79,000 compounds went through this panel and 15% of them were active in at least one assay; those are over-represented in the sample as a whole. Calls of active or inactive are those of the source. Rule as the data show it: active = growth inhibition above about 70%; inactive = the rest.

Legend:
[1] = NCI Yeast Anticancer Drug Screen. Data for the rad50 strain (AID 155);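 also: 0% = growth of vehicle-only cultures of the same strain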; conditions: S. cerevisiae rad50 strain growth inhibition; at 50.0 µM; hits give high values
In short: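 Relative growth inhibition (compound vs vehicle) was measured in yeast with a defined repair-gene alteration.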

[2] = NCI Yeast Anticancer Drug Screen. Data for the mec2-1 strain (AID 157); conditions: S. cerevisiae mec2-1 strain, at 50.0 µM, hits give high values
In short: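 Compounds were applied to mec2-1 yeast cells. Their growth was then compared with that of vehicle-treated cultures to give growth inhibition.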

[3] = NCI Yeast Anticancer Drug Screen. Data for the sgs1 mgt1 strain (AID 161);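 also: 0% = growth of cultures given vehicle only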; conditions: S. cerevisiae sgs1 mgt1 strain, at 50.0 µM, hits give high values
In short: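 Growth of a repair-deficient yeast mutant was monitored after compound treatment and expressed as inhibition relative to vehicle-treated cultures.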

[4] = NCI Yeast Anticancer Drug Screen. Data for the cln2 rad14 strain (AID 165);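 also: 0% = growth equal to vehicle treated cultures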; conditions: S. cerevisiae cln2 rad14 strain, at 50.0 µM, hits give high values
In short: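 Strain: cln2 rad14 yeast, altered in cell cycle control and DNA damage repair. Read-out: growth inhibition vs vehicle.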

[5] = NCI Yeast Anticancer Drug Screen. Data for the bub3 strain (AID 167); conditions: S. cerevisiae bub3 mutant strain, at 50.0 µM, hits give high values
In short: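 Screening used yeast with an engineered genetic alteration affecting cell cycle control. Compound-exposed cultures were compared with vehicle cultures, and reduced growth was taken as inhibition.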

[6] = NCI Yeast Anticancer Drug Screen. Data for the mlh1 rad18 strain (AID 175); conditions: S. cerevisiae mlh1 rad18 strain growth inhibition; at 50.0 µM; hits give high values
In short: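 A repair-deficient yeast strain is exposed to test compound, and growth is scored relative to vehicle-treated controls.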

Measured: growth inhibition

O=C(Nc1cccc(Cl)c1)OCC(Cl)(Cl)Cl
active: [1] 99.6% | [2] 99.8% | [3] 99.4% | [4] 99.8% | [5] 99.3% | [6] 99.7%

COC(=O)C1=C(C)N2[C@H](C(=O)O)CO[C@@]2(C)[C@H](C(=O)OC)[C@H]1c1cccc([N+](=O)[O-])c1
inactive: [1] 26.6% | [2] -8.35% | [3] 21.4% | [4] 4.25% | [5] 25.6% | [6] 22.7%

CCCCC(CC)COP(OCC(CC)CCCC)OCC(CC)CCCC.[Br][Hg][Br] (stereo not drawn)
inactive: [1] 4.55% | [2] -3.1% | [3] -10.8% | [4] -8.25% | [5] -8.95% | [6] -6.4%

O=c1oc2cc(O)ccc2c(O)c1C(c1cccnc1)c1c(O)c2ccc(O)cc2oc1=O
inactive: [1] 0.75% | [2] 1.25% | [3] 11.7% | [4] -0.05% | [5] -0.5% | [6] -80.5%

C/C=C/CC1(CCC(C)C)C(=O)NC(=O)NC1=O
inactive: [1] 24.4% and 26.9% | [2] 8.05% and -0.65% | [3] 9.9% and 4.75% | [4] -19.1% and -4.55% | [5] -5.4% and -2.35% | [6] 10.3% and 17.4%

NNc1ncc[nH]1
inactive: [1] -0.05% | [2] 1.2% | [3] -9.2% | [4] -1% | [5] 12.8% | [6] 4.55%

CSCCC([NH-])C(=O)O.CSCCC([NH-])C(=O)O.[Cu+2] (stereo not drawn)
inactive: [1] -18.1% | [2] 7.95% | [3] -9.2% | [4] -33.3% | [5] -13.1% | [6] -2.5%

C1CN([PH+](N2CC2)N2CC2)CCO1.C1CN([PH+](N2CC2)N2CC2)CCO1.[I][Pd][I]
inactive: [1] 3.9% | [2] 6.7% | [3] -5.7% | [4] -8.05% | [5] 0% | [6] -4.4%
